Measurements taken from PubChem BioAssay (NCI).
Compounds without any hit were thinned out: in the full panel of roughly 79,000, 15% have a hit. A number with no mark means an inactive call. Calls of active or inactive are those of the source. Cut-off read from the data, not from the text of the source: active = growth inhibition above about 70%; inactive = the rest.

Legend:
[1] = NCI Yeast Anticancer Drug Screen. Data for the rad50 strain (AID 155);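 note: 0% = growth of vehicle-only cultures of the same strain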; conditions: S. cerevisiae rad50 strain growth inhibition, stronger effect = higher value
Method in brief: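 Inhibition values express reduced yeast growth in compound-treated cultures relative to vehicle-treated controls.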

[2] = NCI Yeast Anticancer Drug Screen. Data for the mec2-1 strain (AID 157); conditions: S. cerevisiae mec2-1 strain, stronger effect = higher value
Method in brief: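 Test agents were screened against the mec2-1 yeast strain, with defined DNA repair or cell cycle alteration. Growth was scored as inhibition against vehicle-only controls.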

[3] = NCI Yeast Anticancer Drug Screen. Data for the sgs1 mgt1 strain (AID 161);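 note: 0% = growth of cultures given vehicle only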; conditions: S. cerevisiae sgs1 mgt1 strain, stronger effect = higher value
Method in brief: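 Read-out: growth inhibition vs vehicle controls. Cells: mutant yeast strain deficient in DNA damage repair.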

[4] = NCI Yeast Anticancer Drug Screen. Data for the bub3 strain (AID 167); conditions: S. cerevisiae bub3 mutant strain, stronger effect = higher value
Method in brief: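 Steps: expose the mutant yeast strain to compound; grow alongside vehicle-treated cultures; measure growth; express inhibition against the vehicle cultures.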

[5] = NCI Yeast Anticancer Drug Screen. Data for the mlh1 rad18 strain (AID 175); conditions: S. cerevisiae mlh1 rad18 strain growth inhibition, stronger effect = higher value
Method in brief: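 In this whole-cell yeast screen, a strain with altered DNA damage repair is challenged with compound, and its growth is measured against matched vehicle-treated controls.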

[6] = NCI Yeast Anticancer Drug Screen. Data for the cln2 rad14 strain (AID 165);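 note: 0% = growth equal to vehicle treated cultures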; conditions: S. cerevisiae cln2 rad14 strain, stronger effect = higher value
Method in brief: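 Growth of compound-exposed yeast (cln2 rad14 genotype) measured and expressed as inhibition relative to vehicle.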

[7] = at 5.0 µM (retest, dose inferred, filed as 0.5)
[8] = at 50.0 µM (retest, dose inferred, filed as 5.0)

Row | SMILES | growth inhibition [1, 7] | growth inhibition [1, 8] | growth inhibition ([1]; at 50.0 µM) | growth inhibition [2, 7] | growth inhibition [2, 8] | growth inhibition ([2]; at 50.0 µM) | growth inhibition [3, 7] | growth inhibition [3, 8] | growth inhibition ([3]; at 50.0 µM) | growth inhibition [4, 7] | growth inhibition [4, 8] | growth inhibition ([4]; at 50.0 µM) | growth inhibition [5, 7] | growth inhibition [5, 8] | growth inhibition ([5]; at 50.0 µM) | growth inhibition [6, 7] | growth inhibition [6, 8] | growth inhibition ([6]; at 50.0 µM)
1 | CC(O)C(O)C(O)C(O)C(O)C(=O)NNc1ccccc1 (configuration not stated) | 9% | 75% (active) | 44% | -1% | 37% | 52.6% | 7% | 40% | 63.2% | 29% | 91% (active) | 75.6% (active) | 26% | 85% (active) | 83.2% (active) | – | – | –
2 | CC(C)(C)N/N=C(/Cc1nc2c3c(ccc2[nH]c1=O)C(=O)c1ccccc1C3=O)C(=O)NC1=C(Cl)C(=O)c2ccccc2C1=O | 27% | 91% (active) | 82.8% (active) | 0% | 62% | 46.6% | 27% | 77% (active) | 67.8% | – | – | – | 21% | 79% (active) | 42.4% | -24% | 39% | 21.7%
3 | CC1(c2ccc(O)cc2)CCC(C(C)(C)c2ccc(O)cc2)CC1 (configuration not stated) | 41% | 99% (active) | 90.5% (active) | 46% | 100% (active) | 91.9% (active) | 80% (active) | 97% (active) | – | 89% (active) | 96% (active) | – | – | – | – | 60% | 97% (active) | –
4 | N#Cc1ccc(Br)cc1[N+](=O)[O-] | 45% | 64% | 91.2% (active) | 41% | 63% | 93.2% (active) | 74% (active) | 100% (active) | – | 87% (active) | 100% (active) | – | 33% | 61% | 92% (active) | 90% (active) | 100% (active) | –
5 | COC(=O)c1ccc(Cl)c(NN)c1 | 49% | 66% | 90.4% (active) | 29% | 59% | 92.8% (active) | 86% (active) | 98% (active) | – | 93% (active) | 99% (active) | – | – | – | – | 61% | 99% (active) | –
6 | CN(Cc1ccccc1)c1ccc(SC#N)cc1 | -2% | 82% (active) | 81% (active) | -4% | 61% | 87.5% (active) | -5% | 90% (active) | 79.5% (active) | 6% | 80% (active) | 92.7% (active) | 3% | 85% (active) | 89% (active) | – | – | –
7 | COc1cc(N(CCC#N)CCC#N)ccc1/C(N=Nc1ccc([N+](=O)[O-])cc1)=N/NC(=O)c1cc(Br)ccc1O | 6% | 27% | 63% | 14% | 42% | 44.6% | -6% | 35% | 40.6% | 8% | 48% | 51% | 15% | 37% | 46.1% | – | – | –
8 | Cc1cc(C(=C2C=CC(=Nc3ccccc3)C=C2)c2ccc(Nc3ccccc3)cc2)ccc1N | 6% | 60% | 43.8% | 7% | 82% (active) | 88.4% (active) | -5% | 79% (active) | 65.3% | 30% | 75% (active) | 83.3% (active) | 13% | 71% (active) | -23.6% | – | – | –
9 | S=C(S)OCN1CCOCC1 | 80% (active) | 32% | 98.1% (active) | 59% | 23% | 98.2% (active) | 70% (active) | 28% | 96.8% (active) | – | – | – | 51% | 35% | 98.2% (active) | 58% | 20% | 97.3% (active)
10 | O=C(O)c1cccc2cccc(-c3c4ccc(=O)c(O)c-4oc4c(O)c(O)ccc34)c12 | 86% (active) | 96% (active) | 87% (active) | 84% (active) | 97% (active) | 90% (active) | 93% (active) | 98% (active) | 90% (active) | 93% (active) | 97% (active) | 87.5% (active) | 96% (active) | 95% (active) | 85.7% (active) | 62% | 97% (active) | 89% (active)
11 | CCCCCCCCCCCCCCCC[N+](C)(C)C | 53% | 94% (active) | 91.3% (active) | 45% | 87% (active) | 93.1% (active) | 93% (active) | 97% (active) | – | 97% (active) | 96% (active) | – | 30% | 84% (active) | 91.7% (active) | 82% (active) | 97% (active) | –
12 | Cc1ccc(N2C(=O)C=CC2=O)cc1 | 95% (active) | 99% (active) | 99.3% (active) | 99% (active) | 99% (active) | 99.5% (active) | 89% (active) | 99% (active) | 99.7% (active) | 99% (active) | 99% (active) | 98.9% (active) | 82% (active) | 100% (active) | 99.2% (active) | – | – | –
